One may read the inhibition as the drop in the measured response relative to a control, in per cent.

Experimental findings from PubChem BioAssay AID485395 (ICCB-Longwood Screening Facility, Harvard Medical School, 2010) are described below.

Hit rate of the full screen: of about 120,000 compounds, about 55 (0.05%) were called active. The list comes from a sample in which actives are over-represented; it also holds similar structures and randomly drawn compounds. Unmarked numbers belong to inactive results. No stated cut-off is given here; in the data, active means inhibition above about 25% (passing the limit was not always enough); inactive means the rest.

The assay has as its system replicative DNA helicase (DnaC/DnaB), Staphylococcus aureus. Kind of assay: inhibitors of S. aureus replicative helicase, primary screen, biochemical, fluorescence unwinding readout (AID 485395).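 Further: 0% = mean of negative control wells and 100% = mean of positive control wells.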 To be noted: purified S. aureus helicase, fluorescence unwinding assay; active compounds read high; concentration not given here.
As to `CCCn1c(NC(=O)CCCc2nc3ccccc3c(=O)[nH]2)nc2ccccc21`, the inhibition was 6%. The value for `COc1ccc(/C=N/N2C(=O)c3ccccc3C2=O)cc1OC` was -16%; that for `CCCN(CC1CC1)C(=O)CSc1nc(N)cc(N)n1` was 27%; that for `Cc1cc(NC(=O)COC(=O)C2=COCCO2)n(-c2ccccc2)n1` was 4%.

As to `CC1(C)CCCC2=C1CC1C(=O)N(CCC[N+](C)(C)C)C(=O)C1C2` (stereo unspecified), the inhibition was 6%. The value for `COc1ccc(Br)cc1CN(C)C(C)C(=O)N1CC(C)OC(C)C1` (stereo unspecified) was -12%; that for `Nc1c(NCC(c2ccco2)N2CCCCC2)c(=O)[nH]c(=O)n1Cc1ccccc1` (stereo unspecified) was 9%. Take `O=C(COC(=O)C12CC3CC(CC(Br)(C3)C1)C2)NC1CC1`: the inhibition is 8%. For the compound `CC1=C(C(=O)NCCC(C)C)C2(CCC(C)CC2)OC1=O` (stereo unspecified), the inhibition is 1%. The value for `COc1nc(-c2ccccc2)ccc1-c1noc(C(C)C)n1` was 2%; that for `COC(CNC(=O)C1CCC(CNS(=O)(=O)c2ccc(C)cc2)CC1)OC` (stereo unspecified) was 9%. For `O=C(NCc1ccccc1)N1CCC(CN2CCCCC2)CC1` the value was 4%; for `CCc1cccc2c(C3=Nn4cnnc4SC3c3ccccc3)c[nH]c12` (stereo unspecified), 16%.

On to `CC1CC(C)CN(C(=O)c2ccc3c(c2)N(C)C(=O)/C(=C/c2cccc(Cl)c2)S3)C1` (stereo unspecified), for which the inhibition was -10%. The value for `CCSc1nnc(SCC(=O)c2ccc(OC)cc2OC)s1` was -4%; that for `CCOCc1c[nH]c(=O)[nH]c1=O` was 4%; that for `COCCN(Cc1nc2ccccc2c(=O)[nH]1)C(=O)C1=NN(c2cccc(C)c2)C(=O)CC1` was 4%.

On to `CCOc1nc(NC(=O)NC(=O)c2cccs2)nc(-c2ccccc2)n1`, for which the inhibition was 11%. `CC(C)CCSc1nc2ccccc2n1CN1CCN(S(=O)(=O)c2ccc(Cl)cc2)CC1`: the inhibition is 3%. As to `Cc1cc(F)ccc1S(=O)(=O)Nc1ccccc1C(=O)OCC(=O)N1CCCC1=O`, the inhibition was 4%. Regarding `N#CNc1nc2ccccc2nc1Cl`, the inhibition was 2%. Turning to `Cc1cccc(NC(=O)CNC(=O)c2ccc3c(=O)[nH]c(CN4CCOCC4)nc3c2)c1C`, the inhibition was 5%.

As for `Cc1ccc(SCc2nnc(-c3c(-c4ccccc4)noc3C)o2)cc1C`, the inhibition is -11%. The value for `Nc1cc(N)cc(C(F)(F)C(F)(F)C(F)(F)F)c1` was 23%.

For `OCc1nc2ccccc2n1CC1CC1(Cl)Cl` (stereo unspecified), the inhibition is -17%. The value for `COC(=O)c1ccc2c(c1)C(=O)/C(=C\c1ccccc1O)O2` was 4%; that for `O=C(N/N=C/c1ccc(F)cc1)c1n[nH]c2c1CCC2` was 15%; that for `CCn1c(CNC(=O)c2ccncc2)cc2ccccc21` was 7%. For `CC(C)c1ccccc1N=Cc1ccc2c(c1)OCO2` the value was -15%. In the case of `CCOC(=O)Cc1sc(NC(C)=O)nc1-c1ccccc1`, the inhibition is -9%.

Consider `CN(Cc1ccccc1)S(=O)(=O)c1ccc2c3c(cccc13)C(=O)N2`, for which the inhibition is 5%. For `CC1Nc2ccc(C(=O)N3CCC4(CC3)OCCO4)cc2NC1=O` (stereo unspecified) the value was 34%; for `Cc1ccc(C)c(C(C)NC(=O)Cc2c(C)noc2C)c1` (stereo unspecified), -13%. The value for `c1csc(-c2csc(Cc3nc(-c4cccs4)cs3)n2)c1` was 36%; that for `N#Cc1ccc(OCC(=O)N2CCN(c3ccc(O)cc3)CC2)cc1` was 12%; that for `N#Cc1c(N)nc2c(c1N)CC(=O)N2c1ccccc1` was -11%.

For the compound `O=C1CCC(C(=O)NN2C(=O)c3cccc4cccc(c34)C2=O)=NN1`, the inhibition is 10%.

On to `CC(C)N(C(=O)CSc1nnc2sc3ccccc3n12)C(C)C`, for which the inhibition is 7%.

With `CC1CCCCN1S(=O)(=O)c1ccc(I)cc1` (stereo unspecified), the inhibition is 17%. For `Cc1ccccc1NC(=O)CSc1nc2ccc(N)cc2s1`, the inhibition is -1%. Consider `Cc1nc(SCC(=O)N2CCCC2)c2c(=O)n(C)c(=O)n(C)c2n1`, for which the inhibition was 0%. The value for `c1ccc(-n2nnnc2N2CCCC2c2nc3ccccc3s2)cc1` (stereo unspecified) was -12%; that for `COc1ccc(OC)c(NC(=O)CSc2nccn2-c2cccc(Cl)c2)c1` was 3%; that for `Cc1nn(CC(=O)NCCc2ccccc2)c(=O)c2cc3occc3n12` was 8%. Take `COc1ccc(NC(=O)CCCn2nnc3ccccc3c2=O)cc1`: the inhibition is -14%. As to `C=C(C)CNC(=S)NN`, the inhibition was -24%. As to `Cc1ccc(OCCn2cc(/C=C3/C(=O)Nc4cc(Cl)ccc43)c3ccccc32)cc1C`, the inhibition was -483%.

Regarding `CCOC(=O)c1c(CN2CCN(CC#N)CC2)n(-c2ccccc2)c2ccc(O)cc12`, the inhibition is -1%. The value for `COc1ccc(Cc2nn3c(C(C)(C)C)nnc3s2)cc1OC` was -4%; that for `CCOC(=O)c1cnc2c(C)cc(C)cc2c1NCCN(C)C` was 13%. `NC(=O)Cn1c(=O)n(Cc2ccco2)c(=O)c2ccccc21`: the inhibition was 16%. For `COCc1cc(C)nc(SCC(=O)NC2C3CC4CC(C3)CC2C4)c1C#N` (stereo unspecified) the value was 1%. For `CN1CCN(C(=O)c2ccc(-c3ccc(Br)cc3)o2)CC1` the value was -25%; for `COc1cc(OC)c(OC)cc1CN1CCN(c2ccccc2F)CC1`, 10%; for `COc1ccc(S(=O)(=O)NCCn2ccc3ccccc32)cc1`, -14%. For `CCCCSc1nc2ccccc2[nH]1` the value was -5%; for `CC(C)(C)NC(=O)C(C)(C)Oc1ccc(Cl)cc1`, -13%; for `NC(=O)CCc1nc(-c2ccccc2)no1`, -4%. Regarding `CC(C)Cc1nnc(N)s1`, the inhibition was 5%. Regarding `CCN(CC)C(=O)c1ccc(CS(=O)c2cccc(Cl)c2)o1` (stereo unspecified), the inhibition is 24%. With `Cc1nc2ncnn2c(C)c1CCC(=O)N(Cc1cccnc1)c1ccc2c(c1)OCO2`, the inhibition was -82%.

`COc1ccc(/C=C2\Oc3cc(OC(=O)c4ccc(F)cc4)ccc3C2=O)cc1`: the inhibition was 5%. The value for `COc1ccc(C(=O)CSC2=C(C#N)C(C)(C)C(C#N)=C(N)N2)cc1` was -9%; that for `O=C(NCC1CCCO1)c1ccc2c(=O)n3c(nc2c1)CCCCC3` (stereo unspecified) was 2%. For `Cc1nn(Cc2ccc(Cl)cc2)c(C)c1NC(=O)COCc1cc(-c2cccs2)on1` the value was -15%. For `C1=C(c2ccccc2)Nc2ncnn2C1c1ccco1` (stereo unspecified) the value was -1%.
